Assay outcomes deposited in PubChem BioAssay by National Center for Advancing Translational Sciences (NCATS).
GCN5L2 inh – inhibitors of human GCN5L2 histone acetyltransferase. Q92830. AID 504327. GCN5L2 HAT assay, ThioGlo1 CoA-SH fluorescence. 0.21% of 390,000 active. Potency, µM (titrated, usually from 58.9 µM), actives largely listed as inhibitors
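GCN5L2 (20 nM) in 50mM HEPES pH 7.5, 0.1mM EDTA, 0.01% Tween-20 preincubated 15 min with compounds at room temperature. Reaction started with H3(1-25) 75uM, acetyl-CoA 70uM, ThioGlo1 50uM; CoA-thiol fluorescence (Ex340/Em540) read at 0 and 20 min.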
Sfp PPTase inh – blocks B. subtilis Sfp PPTase activity; Biochemical Sfp PPTase activity, qHTS; AID 1490; Q9F4F7; 3.5% of 310,000 active; Potency, µM, actives largely listed as inhibitors;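 note: the enzyme is Sfp with the accession as filed and its product quenches rhodamine fluorescence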
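Fluorescence-quenching assay: 15 nM Sfp-PPTase preincubated 15 min at room temperature with compound, then 5 uM rhodamine-CoA and 12.5 uM BHQ-2-labelled YbbR peptide added. Fluorescence (ex 525/em 598 nm) read at start and after 30 min; difference gives rate.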
Epigenetic reg – epigenetic control regulation, reporter derepression; murine LDR cells, GFP reporter derepression, 30 h; Potency, µM (series often up to 53.9 µM), actives largely listed as activators; 0.2% of 280,000 active; note: nearly all actives have a fitted effect of over 60% in size
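In this reporter-derepression format, murine cells bearing a silenced integrated CMV-GFP locus incubate with test compound (30 h, 37 C), then are washed and imaged; fluorescent objects of 20–120 um count as induced cells.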
JMJD2E inh – JMJD2E (human) inhibition | 1.6% of 230,000 active | AID 2147 | JMJD2E catalytic domain, FDH-coupled NADH fluorescence (FDH is formaldehyde dehydrogenase) | Potency, µM (doses to about 57.1 µM), usual class: inhibitors; active = well fitted inhibition curve with a large enough effect, not every such curve was filed as active; inconclusive = small, poorly fitted or top-dose-only effect, or another doubt; inactive = no such curve, though single readings can be large or run the other way; note: nearly all actives have a fitted effect of over 50% in size
Target sequence (B2RXH2 1-337 limits assumed): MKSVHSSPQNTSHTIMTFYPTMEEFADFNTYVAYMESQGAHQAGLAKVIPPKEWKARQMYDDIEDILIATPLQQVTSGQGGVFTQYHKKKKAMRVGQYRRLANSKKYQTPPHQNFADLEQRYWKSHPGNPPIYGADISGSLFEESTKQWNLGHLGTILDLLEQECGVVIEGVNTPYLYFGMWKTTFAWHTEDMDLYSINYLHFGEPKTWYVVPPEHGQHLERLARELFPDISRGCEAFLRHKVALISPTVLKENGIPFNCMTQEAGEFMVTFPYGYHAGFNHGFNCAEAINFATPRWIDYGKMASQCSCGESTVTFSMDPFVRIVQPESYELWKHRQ
IMPase Li inh – IMPase inhibition in cells with lithium potentiation | CHO-M1 cells, IP1 TR-FRET (IP-One), carbachol + lithium | Potency, µM (doses to about 59.4 µM), hits mostly inhibitors | 0.35% of 210,000 active | AID 1457;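 note: IP1 builds up when IMPase is blocked and the TR-FRET signal falls; nearly all actives have a fitted effect of over 50% in size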
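Test compounds were applied to CHO-M1 cells previously cultured for 16–30 h at 2000 per well. A small lithium amount accompanied them; after 30 min at 37C, IP1 was quantified by TR-FRET.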
NPSR antag – antagonists of human neuropeptide S receptor cAMP signaling | CHO-NPSR cells, cAMP TR-FRET, antagonist mode | Q6W5P4 | Potency, µM (top dose mostly 38.3 µM), actives largely listed as inhibitors | 1% of 220,000 active; note: nearly all actives have a fitted effect of over 50% in size
Target sequence (Q6W5P4 whole entry, looked up): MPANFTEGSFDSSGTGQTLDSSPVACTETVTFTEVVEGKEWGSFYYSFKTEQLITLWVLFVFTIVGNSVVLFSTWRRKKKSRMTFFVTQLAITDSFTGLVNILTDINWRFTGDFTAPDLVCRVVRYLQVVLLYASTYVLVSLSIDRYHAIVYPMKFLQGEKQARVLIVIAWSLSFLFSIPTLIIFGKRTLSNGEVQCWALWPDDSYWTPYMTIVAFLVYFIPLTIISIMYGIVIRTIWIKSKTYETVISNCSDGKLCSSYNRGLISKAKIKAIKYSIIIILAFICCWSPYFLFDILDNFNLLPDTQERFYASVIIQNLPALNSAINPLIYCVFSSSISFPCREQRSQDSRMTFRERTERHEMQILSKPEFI
Numbers stand for hits; ! = not confirmed by another sample. Shown are actives, neighbours in structure and some others; about 3.6% of the full set was active somewhere. Unless noted, calls come from the whole dose curve; as a rule, active = well fitted curve in the direction sought with a large enough effect; inconclusive = small, poorly fitted or top-dose-only effect, or another doubt; inactive = no such curve, though single readings can be large; an effect the other way counts as inactive or inconclusive.

How did Cc1ccc(C(=O)n2c(N)nc3ccccc32)cc1 do in these assays?
GCN5L2 inh: inactive; Sfp PPTase inh: inactive; Epigenetic reg: inactive; JMJD2E inh: 35µM; IMPase Li inh: inactive; NPSR antag: inactive

What do the screens show for `Fc1ccccc1N1CCN(Cc2c(F)cccc2F)CC1`?
GCN5L2 inh: inactive; Sfp PPTase inh: inconclusive; Epigenetic reg: inactive; JMJD2E inh: 20µM; IMPase Li inh: inactive; NPSR antag: inactive

How did N#CC(=Cc1ccc(O)c(O)c1)C(N)=S do in these assays?
Epigenetic reg: inactive; JMJD2E inh: 8.9µM; IMPase Li inh: inactive; NPSR antag: inconclusive

What do the screens show for `O=c1[nH]c(=S)n(C2CC2)c(O)c1/C=N/Nc1ccccc1`?
GCN5L2 inh: inactive; Sfp PPTase inh: 50µM; Epigenetic reg: inactive; JMJD2E inh: inconclusive; IMPase Li inh: inactive; NPSR antag: inactive

What do the screens show for `O=C(Cl)OCc1ccccc1`?
IMPase Li inh: inactive

Results for O=S(=O)(Nc1nccs1)c1ccc([As](=O)(O)O)cc1 ?
IMPase Li inh: inactive

What do the screens show for `N#CC(C#N)=Cc1ccc(N2CCCC2)cc1`?
GCN5L2 inh: inactive; Sfp PPTase inh: inactive; Epigenetic reg: inactive; JMJD2E inh: inactive; IMPase Li inh: inactive; NPSR antag: inactive

What do the screens show for `Cc1ccc(C[N+](C)(C)C)o1`?
GCN5L2 inh: 14µM!; Sfp PPTase inh: inactive; Epigenetic reg: inactive; JMJD2E inh: inactive; IMPase Li inh: inactive

What do the screens show for `C=CCc1c(C)[nH]c(=S)c(C#N)c1C`?
GCN5L2 inh: inactive; Sfp PPTase inh: 10µM; Epigenetic reg: inactive; JMJD2E inh: inconclusive; IMPase Li inh: inactive; NPSR antag: inactive

How did Nc1ccccc1O.O.O=C(O)[C@H]1[O][Sb][O][C@H]1C(=O)O do in these assays?
IMPase Li inh: inactive

Results for COc1cc(CC(=O)OCC2=C[C@H]3[C@@H]4C(C)(C)[C@]4(OC(C)=O)[C@H](OC(=O)Cc4ccccc4)[C@@H](C)[C@]3(O)[C@@H]3C=C(C)C(=O)[C@@]3(O)C2)ccc1O ?
GCN5L2 inh: inactive; Sfp PPTase inh: inactive; Epigenetic reg: inactive; IMPase Li inh: inactive

What do the screens show for `C[C@@H](N)[C@@H](O)c1ccc(O)c(O)c1`?
GCN5L2 inh: inactive; Sfp PPTase inh: 56µM; Epigenetic reg: inactive; IMPase Li inh: inactive

How did CC(C)[C@H](CO)Nc1nc(Nc2cccc(Cl)c2)c2ncn(C(C)C)c2n1 do in these assays?
GCN5L2 inh: inactive; Sfp PPTase inh: inactive; Epigenetic reg: inactive; JMJD2E inh: inconclusive; IMPase Li inh: inactive

Results for N#CC(C#N)=Cc1ccc(O)c(O)c1 ?
GCN5L2 inh: inactive; Sfp PPTase inh: 40µM; Epigenetic reg: inconclusive; JMJD2E inh: 7.9µM; IMPase Li inh: inactive; NPSR antag: inactive

Results for N#Cc1c(/N=C/C2C(=O)NC(=S)NC2=O)sc2c1CCCC2 ?
GCN5L2 inh: inactive; Sfp PPTase inh: 22µM; Epigenetic reg: inactive; JMJD2E inh: inconclusive; IMPase Li inh: inactive; NPSR antag: inactive

Results for C=C(C)C1CCC(C)=CC1c1c(O)cc(O)cc1CCCCC (stereo unspecified) ?
GCN5L2 inh: inactive; Sfp PPTase inh: inactive; Epigenetic reg: inactive; IMPase Li inh: inactive

What do the screens show for `CC(C)C1C(=O)N2CCC[C@H]2[C@]2(O)O[C@](NC(=O)[C@@H]3C=C4c5cccc6[nH]cc(c56)C[C@H]4N(C)C3)(C(C)C)C(=O)N12` (stereo partly specified)?
GCN5L2 inh: inactive; Sfp PPTase inh: inconclusive; Epigenetic reg: inactive; IMPase Li inh: inactive

How did CCOC(=O)c1ccccc1C(=O)OCC do in these assays?
GCN5L2 inh: inactive; Sfp PPTase inh: inactive; IMPase Li inh: inactive

Results for CN(C)c1ccc(N)cc1 ?
IMPase Li inh: inactive

Results for O=C(CSC1c2ccccc2-c2ccccc21)N/N=C/c1ccccc1O ?
GCN5L2 inh: inactive; Sfp PPTase inh: inactive; Epigenetic reg: inactive; JMJD2E inh: 25µM; IMPase Li inh: inactive; NPSR antag: inactive

Results for CCOC(=O)c1cc(C)sc1/N=C/C1C(=O)NC(=S)NC1=O ?
GCN5L2 inh: inactive; Sfp PPTase inh: 20µM; Epigenetic reg: inactive; JMJD2E inh: inconclusive; IMPase Li inh: inconclusive; NPSR antag: inactive

What do the screens show for `CCNC(=O)[C@H]1O[C@@H](n2cnc3c(N)ncnc32)[C@H](O)[C@H]1O`?
Epigenetic reg: inactive; JMJD2E inh: inactive; IMPase Li inh: inactive; NPSR antag: inactive

How did Cl/C=C/Cl do in these assays?
IMPase Li inh: inactive

What do the screens show for `O=c1[nH]c(=S)n(C2CC2)c(O)c1/C=N/Nc1cccc2ccccc12`?
GCN5L2 inh: inactive; Sfp PPTase inh: 20µM; Epigenetic reg: inactive; JMJD2E inh: inactive; NPSR antag: inactive

How did Clc1cccc(C(Cl)(Cl)Cl)n1 do in these assays?
IMPase Li inh: inactive

What do the screens show for `Cc1cc(SCc2sc(-c3ccc(C(F)(F)F)c(F)c3)nc2C)ccc1OCC(=O)O`?
GCN5L2 inh: 32µM; Sfp PPTase inh: inactive; Epigenetic reg: inactive; JMJD2E inh: inactive; IMPase Li inh: inactive

How did O=C(N/N=C/c1c(O)n(C2CCCCC2)c(=S)[nH]c1=O)c1ccccc1 do in these assays?
GCN5L2 inh: inactive; Sfp PPTase inh: inactive

How did Cn1c(O)c(/C=C2\C=Nc3ccc(Br)cc32)c(=O)n(C)c1=O do in these assays?
GCN5L2 inh: inactive; Sfp PPTase inh: inactive

Results for CCCCC/C=C\C/C=C\C/C=C\C/C=C\CCCC(=O)OC(CO)CO ?
GCN5L2 inh: inconclusive; Sfp PPTase inh: inactive; Epigenetic reg: inactive; JMJD2E inh: inactive; IMPase Li inh: inactive

How did C/C1=C/C(=O)O[C@@H]2C[C@@H](CC[C@H](C)/C=C\CC1)O[C@@](O)(C1CSC(=O)N1)C2 (stereo partly specified) do in these assays?
GCN5L2 inh: inactive; Sfp PPTase inh: inactive

How did C[C@@H](N)Cc1cnc[nH]1 do in these assays?
GCN5L2 inh: inactive; Sfp PPTase inh: inactive; Epigenetic reg: inactive; JMJD2E inh: inactive; IMPase Li inh: inactive; NPSR antag: inactive

What do the screens show for `O=C1NC(=O)C(=Cc2ccccc2Oc2ccc(F)cc2)C(=O)N1`?
GCN5L2 inh: inactive; Sfp PPTase inh: 45µM; Epigenetic reg: inactive; JMJD2E inh: inactive; IMPase Li inh: inactive; NPSR antag: inactive

Results for CCNC(=S)NCCC1=c2ccccc2=N/C1=C\c1c(O)n(C)c(=O)n(C)c1=O ?
GCN5L2 inh: inactive; Sfp PPTase inh: 16µM; Epigenetic reg: inconclusive; JMJD2E inh: inactive; NPSR antag: inconclusive

What do the screens show for `CCCCC/C=C\C/C=C\C/C=C\C/C=C\CCCC(=O)N[C@H](C)CO`?
GCN5L2 inh: inactive; Sfp PPTase inh: 22µM!; Epigenetic reg: inactive; JMJD2E inh: inactive; IMPase Li inh: inactive
